Laboratory results published in PubChem BioAssay (Tox21).
Inconclusive results are not listed. Activity calls are given as the source filed them. Unless noted, calls follow the shape of the dose curve; as a rule, active = well fitted curve in the direction sought with a large enough effect in the repeat runs; inconclusive = weak or mixed curves; inactive = no such curve, though single readings can be large; an effect the other way counts as inactive or inconclusive.

Assays:
[1] = qHTS assay to identify aromatase inhibitors - cell viability counter screen (AID 743084);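 also: cells stimulated with testosterone during compound exposure; nearly all actives have a fitted effect of over 55% in size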
[2] = qHTS assay to identify small molecule that activate the aryl hydrocarbon receptor (AhR) signaling pathway - cell viability counter screen (AID 743086);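 also: HepG2 liver cells carrying the AhR DRE luciferase reporter; series mostly up to about 70 µM; nearly all actives have a fitted effect of over 45% in size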
Method in brief: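 HepG2-AhR-luc (HG2L7.5c1) cells, 4000/well, treated 24 h at 37 C with compound; viability measured as CellTiter-Fluor fluorescence after 30 min in the same wells as the luciferase read.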

[3] = molecular target: Peroxisome proliferator-activated receptor gamma (Homo sapiens) (UniProt P37231); experiment: qHTS assay to identify small molecule agonists of the peroxisome proliferator-activated receptor gamma (PPARg) signaling pathway (AID 743094; active = well fitted activation curve with a large enough effect in the signal ratio in the repeat runs, not every such curve was filed as active; the % refers to the signal ratio)
Peroxisome proliferator-activated receptor gamma (Homo sapiens), sequence (P37231 whole entry, looked up): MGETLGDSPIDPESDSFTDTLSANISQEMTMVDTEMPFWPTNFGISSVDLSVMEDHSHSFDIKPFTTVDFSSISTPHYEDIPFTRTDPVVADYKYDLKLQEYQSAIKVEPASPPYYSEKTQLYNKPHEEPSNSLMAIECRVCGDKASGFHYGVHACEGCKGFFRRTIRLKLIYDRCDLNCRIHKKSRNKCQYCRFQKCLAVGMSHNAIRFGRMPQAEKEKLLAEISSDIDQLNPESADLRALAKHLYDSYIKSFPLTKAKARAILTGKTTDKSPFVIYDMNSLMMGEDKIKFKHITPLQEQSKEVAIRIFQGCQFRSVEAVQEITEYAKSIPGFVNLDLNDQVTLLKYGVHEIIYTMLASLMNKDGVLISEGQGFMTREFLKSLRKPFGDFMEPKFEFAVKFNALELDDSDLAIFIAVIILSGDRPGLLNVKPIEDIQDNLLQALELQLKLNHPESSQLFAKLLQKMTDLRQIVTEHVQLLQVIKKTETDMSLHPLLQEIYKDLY
Method in brief: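 Quantitative HTS agonist mode: stable HEK293H line with UAS-beta-lactamase reporter under PPARg control, 17 h compound exposure at 37C, fluorescence after 1 h FRET substrate loading at room temperature.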

[4] = qHTS assay to identify small molecule antagonists of the peroxisome proliferator-activated receptor gamma (PPARg) signaling pathway - cell viability counter screen (AID 743194); also: nearly all actives have a fitted effect of over 55% in size
Method in brief: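 Cytotoxicity counter screen in PPARg-bla HEK293H cells, same wells as reporter assay. Compounds plus 50 nM rosiglitazone (final) for 17 h at 37 C, then viability read by CellTiter-Glo luminescence.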

[5] = qHTS assay for small molecule agonists of the antioxidant response element (ARE) signaling pathway (AID 743202; active = well fitted activation curve with a large enough effect in the signal ratio in the repeat runs, not every such curve was filed as active; the % refers to the signal ratio)
Method in brief: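 ARE-bla HepG2 cells (beta-lactamase reporter under the antioxidant response element), plated 5 hours, then exposed to compounds 16 hours at 37 C. LiveBLAzer B/G FRET substrate added for 2 hours at room temperature; fluorescence intensity read.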

[6] = qHTS assay for small molecule agonists of the antioxidant response element (ARE) signaling pathway - cell viability counter screen (AID 743203; calls by dose curve; also: nearly all actives have a fitted effect of over 55% in size)
Method in brief: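 Seeded at 2,000 cells/well, ARE-bla HepG2 cells were incubated 5 hrs before compound addition. After 16 hrs of treatment at 37C with 5% CO2, CellTiter-Glo reagent was added and luminescence read 30 min later.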

[7] = qHTS assay to identify small molecule agonists of the peroxisome proliferator-activated receptor delta (PPARd) signaling pathway - cell viability counter screen (AID 743211); also: nearly all actives have a fitted effect of over 55% in size
Method in brief: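 PPARd-bla HEK293H cells (3000/well) were pre-incubated 5 h at 37 C, then exposed to compound for 17 h at 37 C. After 2 h with LiveBLAzer substrate, CellTiter-Glo was added to the same wells; luminescence read after 30 min at room temperature.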

[8] = qHTS assay to identify small molecule antagonists of the peroxisome proliferator-activated receptor delta (PPARd) signaling pathway - cell viability counter screen (AID 743213); also: nearly all actives have a fitted effect of over 50% in size
Method in brief: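 PPARd-bla HEK293H cells were treated with compounds plus agonist L165041 (300 nM final) for 17 h at 37 C. Viability was then read in the same wells by CellTiter-Glo luminescence after 30 min at room temperature.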

[9] = qHTS assay to identify small molecule agonists of the farnesoid-X-receptor (FXR) signaling pathway - cell viability counter screen (AID 743218); also: nearly all actives have a fitted effect of over 45% in size
Method in brief: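 Cytotoxicity counter-screen run in parallel, same wells: FXR-UAS-bla HEK 293T cells dosed 16 h at 37 C, viability read by CellTiter-Glo luminescence after 30 min at room temperature.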

[10] = molecular target: Vitamin D3 receptor (Homo sapiens) (UniProt P11473); experiment: qHTS assay to identify small molecule agonists of the vitamin D receptor (VDR) signaling pathway (AID 743222; calls by dose curve)
Vitamin D3 receptor (Homo sapiens), sequence (P11473 whole entry, looked up): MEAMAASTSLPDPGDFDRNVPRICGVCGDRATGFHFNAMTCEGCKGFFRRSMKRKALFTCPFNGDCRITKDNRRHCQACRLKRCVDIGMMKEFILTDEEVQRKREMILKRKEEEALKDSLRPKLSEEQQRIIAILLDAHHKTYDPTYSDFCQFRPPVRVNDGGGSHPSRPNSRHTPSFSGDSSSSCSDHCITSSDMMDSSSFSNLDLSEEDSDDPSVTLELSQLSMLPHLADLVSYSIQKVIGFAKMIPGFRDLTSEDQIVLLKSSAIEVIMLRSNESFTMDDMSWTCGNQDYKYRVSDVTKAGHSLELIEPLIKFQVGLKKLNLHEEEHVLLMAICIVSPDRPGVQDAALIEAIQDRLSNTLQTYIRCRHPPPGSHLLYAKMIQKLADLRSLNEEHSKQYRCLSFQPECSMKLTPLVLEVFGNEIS
Method in brief: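 Quantitative HTS agonist-mode screen: compounds in DMSO were pin-transferred onto VDR-bla cells and incubated 16 h at 37C, 5% CO2. Reporter activity was detected with LiveBLAzer B/G FRET substrate after 2 h at room temperature.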

[11] = molecular target: Vitamin D3 receptor (Homo sapiens) (UniProt P11473); experiment: qHTS assay to identify small molecule antagonists of the vitamin D receptor (VDR) signaling pathway (AID 743223; active = well fitted inhibition curve with a large enough effect in the signal ratio in the repeat runs, not every such curve was filed as active; the % refers to the signal ratio)
Method in brief: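 VDR-bla cells were treated with compound plus 3 nM final 1alpha,25-dihydroxyvitamin D3 for 16 h at 37C. Beta-lactamase reporter read by B/G FRET substrate fluorescence after 2 h at room temperature. qHTS format.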

[12] = molecular target: Peroxisome proliferator-activated receptor gamma (Homo sapiens) (UniProt P37231); experiment: qHTS assay to identify small molecule antagonists of the peroxisome proliferator-activated receptor gamma (PPARg) signaling pathway (AID 743191; calls by dose curve; also: series mostly up to about 63 µM; nearly all actives have a fitted effect of over 30% in size)
Method in brief: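 GeneBLAzer PPARg UAS-bla HEK293H cells, 5 h post-plating, exposed to compounds 17 h at 37C. LiveBLAzer B/G FRET substrate added for 1 h at room temperature; beta-lactamase reporter read by fluorescence intensity.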

[13] = qHTS assay for small molecule activators of the heat shock response signaling pathway - cell viability counter screen (AID 743209); also: nearly all actives have a fitted effect of over 50% in size
Method in brief: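 First, HSE-bla HeLa cells were seeded at 1500 cells/well and kept overnight at 37 C. Next, compounds were pinned in and incubated 5 h. After the FRET substrate step, CellTiter-Glo was added and luminescence read 30 min later.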

[14] = qHTS assay for small molecule activators of the heat shock response signaling pathway (AID 743210; active = well fitted activation curve with a large enough effect in the signal ratio in the repeat runs, with a control signal flat, not every such curve was filed as active; the % refers to the signal ratio; also: series mostly up to about 63 µM)
Method in brief: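 HSE-bla HeLa cells (beta-lactamase reporter under heat shock response elements), plated overnight, then exposed to compounds 5 h at 37 C; LiveBLAzer B/G FRET substrate added, 2.5 h at room temperature, fluorescence intensity read.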

[15] = molecular target: Peroxisome proliferator-activated receptor delta (Homo sapiens) (UniProt Q03181); experiment: qHTS assay to identify small molecule agonists of the peroxisome proliferator-activated receptor delta (PPARd) signaling pathway (AID 743212; calls by dose curve)
Peroxisome proliferator-activated receptor delta (Homo sapiens), sequence (Q03181 whole entry, looked up): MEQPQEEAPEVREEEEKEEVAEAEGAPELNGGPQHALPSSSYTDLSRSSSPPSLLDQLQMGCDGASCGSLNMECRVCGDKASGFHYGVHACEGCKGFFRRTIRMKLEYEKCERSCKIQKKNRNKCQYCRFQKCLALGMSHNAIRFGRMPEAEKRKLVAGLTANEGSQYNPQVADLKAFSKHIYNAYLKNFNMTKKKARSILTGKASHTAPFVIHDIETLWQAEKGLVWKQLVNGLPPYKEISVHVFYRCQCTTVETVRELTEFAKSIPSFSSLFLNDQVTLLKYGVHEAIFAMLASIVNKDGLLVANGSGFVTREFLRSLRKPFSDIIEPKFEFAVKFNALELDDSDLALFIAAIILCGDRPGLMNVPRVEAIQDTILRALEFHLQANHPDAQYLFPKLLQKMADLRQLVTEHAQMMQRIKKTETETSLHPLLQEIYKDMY
Method in brief: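 GeneBLAzer UAS-bla HEK293H cells carrying a PPARδ construct were exposed to compounds at 37 °C. Beta-lactamase activity was read by FRET fluorescence after 2 h at room temperature with LiveBLAzer B/G substrate.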

[16] = molecular target: Peroxisome proliferator-activated receptor delta (Homo sapiens) (UniProt Q03181); experiment: qHTS assay to identify small molecule antagonists of the peroxisome proliferator-activated receptor delta (PPARd) signaling pathway (AID 743215; active = well fitted inhibition curve with a large enough effect in the signal ratio in the repeat runs, not every such curve was filed as active; the % refers to the signal ratio;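 also: cells stimulated with agonist L165041 at 300 nM final during compound exposure; series mostly up to about 62 µM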)
Method in brief: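 Inhibition of L165041-driven (300 nM final) PPARd signaling is scored in HEK293H UAS-bla cells. Exposure lasts 17 h at 37 C; beta-lactamase activity is then read by FRET substrate fluorescence after 2 h at room temperature.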

[17] = qHTS assay to identify small molecule antagonists of the farnesoid-X-receptor (FXR) signaling pathway - cell viability counter screen (AID 743221; active = well fitted cell-killing curve with a large enough effect in the repeat runs, not every such curve was filed as active; also: nearly all actives have a fitted effect of over 50% in size)
Method in brief: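 GeneBLAzer FXR-UAS-bla HEK 293T cells, compound plus chenodeoxycholic acid (50 uM final), 16 h at 37 C. CellTiter-Glo added to the same wells after the beta-lactamase read; luminescence read after 30 min at room temperature as viability.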

[18] = molecular target: Aryl hydrocarbon receptor (Homo sapiens) (UniProt P35869); experiment: qHTS assay to identify small molecule that activate the aryl hydrocarbon receptor (AhR) signaling pathway (AID 743085);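 also: HG2L7.5c1 human HepG2 liver cells with stably integrated DRE-driven firefly reporter; series mostly up to about 70 µM; nearly all actives have a fitted effect of over 15% in size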
Aryl hydrocarbon receptor (Homo sapiens), sequence (P35869 whole entry, looked up): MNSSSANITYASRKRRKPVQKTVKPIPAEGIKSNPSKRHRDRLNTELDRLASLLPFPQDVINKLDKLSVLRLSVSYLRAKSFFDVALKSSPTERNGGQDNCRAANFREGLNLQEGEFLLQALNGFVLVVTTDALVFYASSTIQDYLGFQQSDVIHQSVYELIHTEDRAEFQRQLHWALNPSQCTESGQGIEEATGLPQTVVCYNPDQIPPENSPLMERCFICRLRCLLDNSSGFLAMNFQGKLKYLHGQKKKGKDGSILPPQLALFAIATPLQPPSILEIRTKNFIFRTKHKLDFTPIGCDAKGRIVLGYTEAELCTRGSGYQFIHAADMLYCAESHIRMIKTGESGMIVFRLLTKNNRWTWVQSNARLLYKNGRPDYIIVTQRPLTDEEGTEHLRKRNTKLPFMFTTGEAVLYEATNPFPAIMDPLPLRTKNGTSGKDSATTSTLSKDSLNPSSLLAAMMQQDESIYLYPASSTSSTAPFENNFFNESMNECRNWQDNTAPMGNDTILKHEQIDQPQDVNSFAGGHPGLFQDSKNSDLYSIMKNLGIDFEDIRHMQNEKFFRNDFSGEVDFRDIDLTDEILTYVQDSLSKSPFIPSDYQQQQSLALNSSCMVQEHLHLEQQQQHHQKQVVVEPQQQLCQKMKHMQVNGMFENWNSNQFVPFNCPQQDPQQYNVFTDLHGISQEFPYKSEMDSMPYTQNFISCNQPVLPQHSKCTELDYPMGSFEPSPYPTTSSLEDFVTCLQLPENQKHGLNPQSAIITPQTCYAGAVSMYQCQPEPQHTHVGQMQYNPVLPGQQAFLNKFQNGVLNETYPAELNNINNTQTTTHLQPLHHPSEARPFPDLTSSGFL
Method in brief: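 HepG2 cells stably carrying a 20-DRE firefly luciferase reporter (HG2L7.5c1) treated with compound for 24 hr at 37C. Luciferase read by ONE-Glo luminescence, with CellTiter-Fluor viability read first.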

[19] = molecular target: Bile acid receptor (Homo sapiens) (UniProt Q96RI1); experiment: qHTS assay to identify small molecule antagonists of the farnesoid-X-receptor (FXR) signaling pathway (AID 743217; active = well fitted inhibition curve with a large enough effect in the signal ratio in the repeat runs, not every such curve was filed as active; the % refers to the signal ratio)
Bile acid receptor (Homo sapiens), sequence (Q96RI1 whole entry, looked up): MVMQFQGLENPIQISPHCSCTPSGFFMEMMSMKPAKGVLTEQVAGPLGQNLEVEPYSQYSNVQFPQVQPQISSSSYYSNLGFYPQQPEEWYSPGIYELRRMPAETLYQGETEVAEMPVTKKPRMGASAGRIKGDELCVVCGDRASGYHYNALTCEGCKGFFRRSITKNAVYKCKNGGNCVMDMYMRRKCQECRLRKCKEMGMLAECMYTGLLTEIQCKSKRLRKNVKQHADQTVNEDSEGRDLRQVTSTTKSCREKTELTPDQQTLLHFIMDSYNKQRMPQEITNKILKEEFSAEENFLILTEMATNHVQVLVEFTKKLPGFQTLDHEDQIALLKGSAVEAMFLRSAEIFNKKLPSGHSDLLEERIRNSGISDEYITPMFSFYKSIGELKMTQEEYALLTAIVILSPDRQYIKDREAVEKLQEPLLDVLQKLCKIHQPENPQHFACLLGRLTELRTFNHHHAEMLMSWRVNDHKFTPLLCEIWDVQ
Method in brief: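 Antagonist mode against 50 uM (final) chenodeoxycholic acid stimulation in FXR-bla HEK 293T cells, 16 h at 37 °C. Inhibition detected as reduced beta-lactamase activity via LiveBLAzer B/G FRET fluorescence after 2 h at room temperature.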

[20] = molecular target: Bile acid receptor (Homo sapiens) (UniProt Q96RI1); experiment: qHTS assay to identify small molecule agonists of the farnesoid-X-receptor (FXR) signaling pathway (AID 743220; active = well fitted activation curve with a large enough effect in the signal ratio in the repeat runs, not every such curve was filed as active; the % refers to the signal ratio)
Method in brief: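 Beta-lactamase reporter under UAS control in GeneBLAzer FXR HEK 293T cells (5000/well) measured with LiveBLAzer FRET substrate after 2 h at room temperature. Compound exposure lasted 16 h at 37C.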

Measured: Potency

C[N+](C)(C)CCCCCCCCCC[N+](C)(C)C
inactive: [1] | [2] | [3] | [4] | [5] | [6] | [7] | [8] | [9] | [10] | [11]

COC(=O)C1=C(C)NC(C)=C(C(=O)OC(C)C)C1c1cccc2nonc12 (centres undefined)
inactive: [1] | [2] | [3] | [12] | [4] | [5] | [6] | [13] | [14] | [7] | [15] | [8] | [16] | [9] | [17] | [10]

OCCc1ccccn1
inactive: [1] | [2] | [3] | [4] | [5] | [6] | [13] | [14] | [7] | [15] | [8] | [16] | [9] | [10] | [11]

Clc1cc(Cl)cc(Cl)c1
inactive: [1] | [18] | [3] | [4] | [5] | [13] | [14] | [7] | [15] | [16] | [9] | [17] | [10] | [11]

O=C(O)c1cn(C2CC2)c2cc(N3CCNCC3)c(F)cc2c1=O
inactive: [1] | [2] | [3] | [12] | [4] | [13] | [14] | [7] | [15] | [8] | [16] | [19] | [9] | [20] | [17]

O=S(=O)(O)c1cccc2c(S(=O)(=O)O)cccc12
inactive: [1] | [2] | [3] | [12] | [4] | [5] | [6] | [7] | [8] | [9] | [17] | [10] | [11]

Cc1ccnc(NS(=O)(=O)c2ccc(N)cc2)n1
inactive: [1] | [2] | [3] | [12] | [4] | [5] | [6] | [13] | [14] | [7] | [8] | [19] | [9] | [20] | [17] | [10] | [11]

COc1cc(C)nc(-n2nc(C)cc2OC)n1
inactive: [1] | [2] | [3] | [5] | [6] | [13] | [7] | [15] | [8] | [16] | [19] | [9]

C[N+](C)(CCOc1ccccc1)Cc1cccs1
inactive: [1] | [18] | [4] | [5] | [6] | [13] | [14] | [7] | [15] | [16] | [9] | [10] | [11]

NC(=O)N[C@@H](CCC(=O)O)C(=O)O
inactive: [4] | [5] | [6] | [13] | [14] | [7] | [15] | [8] | [16] | [9] | [20] | [10] | [11]
